Assay outcomes deposited in PubChem BioAssay by National Center for Advancing Translational Sciences (NCATS).
Only a selection was taken, and hits are over-represented in it overall.
APE1 inh-1 = APE1 (human) endonuclease inhibition; 0.35% of 350,000 active; Potency, µM (top dose mostly 65.8 µM), inactives show at the top dose activity change, negative = inhibition, most hits filed as inhibitors; recombinant APE1, TAMRA/BHQ-2 abasic DNA cleavage fluorescence; P27695;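 note: plate controls were vehicle for no effect and reference inhibitor for full effect; nearly all actives have a fitted effect of over 55% in size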
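Enzyme (0.75 nM final) and test compound are incubated 15 min at room temperature before adding 50 nM quenched THF abasic-site duplex. Cleavage dequenches TAMRA, followed at 525/598 nm over three reads one minute apart.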
GoLoco inh red = inhibitors of human Gai1-RGS12 GoLoco interaction (red fluorophore); Gai1:RGS12 GoLoco peptide FP, rhodamine, 10 min; Potency, µM (top dose mostly 61.6 µM), for the others: at the highest dose activity, negative = inhibition, actives largely listed as inhibitors; 0.44% of 230,000 active; active = well fitted inhibition curve with a large enough effect, not every such curve was filed as active; inactive = no such curve, though single readings can be large or run the other way; note: nearly all actives have a fitted effect of over 30% in size
BLM inh-1 = Bloom syndrome helicase (human) inhibition; P54132; AID 2528; 0.2% of 350,000 active; Potency, µM (doses to about 56.1 µM), for the others: at the top dose activity change, negative = inhibition, actives largely listed as inhibitors; recombinant BLM DNA unwinding, fluorescence dequenching;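 note: plate controls were vehicle for no effect and no enzyme for full effect; nearly all actives have a fitted effect of over 35% in size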
KDM4E inh = blocks human JMJD2E demethylase activity. B2RXH2. JMJD2E catalytic domain, FDH-coupled NADH fluorescence (FDH is formaldehyde dehydrogenase). Potency, µM (titrated, usually from 57.1 µM), for inactives: top-dose activity change, negative = inhibition, hits mostly inhibitors. 1.6% of 230,000 active. AID 2147; active = well fitted inhibition curve with a large enough effect, not every such curve was filed as active; inconclusive = small, poorly fitted or top-dose-only effect, or another doubt; inactive = no such curve, though single readings can be large or run the other way;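 note: 0% = wells with enzyme and -100% = buffer wells without enzyme; nearly all actives have a fitted effect of over 50% in size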
L3MBTL1 block = inhibitors of human L3MBTL1; 0.66% of 230,000 active; Potency, µM (doses to about 57.1 µM), inactives show at the top dose activity, negative = inhibition, usual class: inhibitors; AlphaScreen L3MBTL1–H3K9me1 peptide binding; Q9Y468; note: nearly all actives have a fitted effect of over 60% in size
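L3MBTL1 (50 nM) pre-complexed 30 min with biotinylated H3(1-15)K9me1 peptide (75 nM), then compounds added for 30 min at room temperature; AlphaScreen streptavidin donor/nickel chelate acceptor beads (10 ug/mL final) read after 30 min dark incubation.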
RECQ1 inh-1 = RECQ1 (human) helicase inhibition | RECQ1 DNA unwinding, red fluorescence kinetic read | Potency, µM (series often up to 57.3 µM), for the others: at the top dose activity, negative = inhibition, actives largely listed as inhibitors | 0.54% of 240,000 active;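 note: plate controls were vehicle for no effect and no enzyme for full effect; nearly all actives have a fitted effect of over 30% in size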
Target sequence (P46063 whole entry, looked up): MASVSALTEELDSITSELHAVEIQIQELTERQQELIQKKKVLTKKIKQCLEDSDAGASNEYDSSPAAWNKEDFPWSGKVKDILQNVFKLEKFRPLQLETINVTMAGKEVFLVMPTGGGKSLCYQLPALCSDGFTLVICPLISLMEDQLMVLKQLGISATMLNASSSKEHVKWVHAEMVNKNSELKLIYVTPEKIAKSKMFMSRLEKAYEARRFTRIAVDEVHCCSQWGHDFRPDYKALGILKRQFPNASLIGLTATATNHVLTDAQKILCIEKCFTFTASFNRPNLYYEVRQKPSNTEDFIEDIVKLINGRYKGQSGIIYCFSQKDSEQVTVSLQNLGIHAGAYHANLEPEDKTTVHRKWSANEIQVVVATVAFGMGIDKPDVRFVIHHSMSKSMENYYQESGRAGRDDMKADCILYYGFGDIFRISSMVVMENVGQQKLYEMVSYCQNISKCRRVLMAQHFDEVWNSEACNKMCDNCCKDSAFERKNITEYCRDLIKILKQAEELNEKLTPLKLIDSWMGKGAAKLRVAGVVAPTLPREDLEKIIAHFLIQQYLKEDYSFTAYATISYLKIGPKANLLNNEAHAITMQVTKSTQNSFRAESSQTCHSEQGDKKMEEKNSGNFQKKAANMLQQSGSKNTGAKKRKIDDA
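RECQ1T1 50 nM; forked duplex (20 bp + 30-nt ss tails) 200 nM, ATP 2 mM final; pH 8.0, 2 mM MgCl2, 2.5 ug/ml poly(dI-dC); 15 min compound preincubation; discontinuous kinetic read over 2 h at RT.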
APE1 dye cs = DNA dye displacement counter-screen activity; shares compounds with APE1 inh-1; 7% of 480 active; DNA fluorescent dye displacement counterscreen, fluorescence; Potency, µM (top dose mostly 28.5 µM), without a hit: at the highest dose activity change, negative = inhibition, actives largely listed as inhibitors;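 note: loss of thiazole orange fluorescence as the dye is displaced from duplex DNA; 0% = ThO with dsDNA and no compound and -100% = ThO without dsDNA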
EndoIV counter = counter-screen for APE1 inhibitors: inhibitors of E. coli endonuclease IV. shares compounds with APE1 inh-1. E. coli Endo IV, fluorogenic AP-site DNA cleavage. 4% of 560 active. Potency, µM (doses to about 27.1 µM), for inactives: at the highest dose activity change, negative = inhibition, hits mostly inhibitors. AID 2565;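 note: plate controls were uninhibited enzyme wells for no effect and no enzyme buffer wells for full effect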
APE1 inh-2 = confirmation of inhibitors of human APE1 endonuclease; Potency, µM (top dose mostly 57.1 µM), inactives show at the top dose activity change, negative = inhibition, hits mostly inhibitors; shares compounds with APE1 inh-1; purified APE1, fluorogenic abasic-site DNA cleavage; 44% of 750 active; note: nearly all actives have a fitted effect of over 30% in size
APE1 FP inh = APE1 (human) DNA binding inhibition, fluorescence polarization; shares compounds with APE1 inh-1; APE1 binding to TAMRA-labelled double-stranded DNA, fluorescence polarization displacement; Potency, µM (titrated, usually from 28.5 µM), for inactives: at the top dose activity, negative = inhibition, hits mostly inhibitors; 7% of 480 active; AID 2573
BLM inh-2 = BLM (human) helicase inhibition, confirmation | shares compounds with BLM inh-1 | BLM DNA unwinding, fluorescence quenching, biochemical | Potency, µM, without a hit: max response, negative = inhibition, hits mostly inhibitors | 40% of 220 active | AID 2585;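 note: strand separation dequenches TAMRA so unwinding raises red fluorescence; series mostly up to about 69 µM; nearly all actives have a fitted effect of over 45% in size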
RECQ1 inh conf = confirmation of human RECQ1 helicase inhibitors | shares compounds with RECQ1 inh-1 | 28% of 610 active | RECQ1 helicase DNA unwinding, fluorescence | Potency, µM (top dose mostly 229 µM), for the others: at the top dose activity change, negative = inhibition, hits mostly inhibitors; note: nearly all actives have a fitted effect of over 45% in size
ADP FP counter = counter-screen for RECQ1 inhibitors: ADP displacement | shares compounds with RECQ1 inh-1 | ADP fluorescence polarization displacement counterscreen | Potency, µM (highest dose often 228 µM), inactives show at the top dose activity change, negative = inhibition, usual class: inhibitors | 27% of 530 active | AID 2711; note: nearly all actives have a fitted effect of over 45% in size
RECQ1 inh-2 = confirmation of human RECQ1 helicase inhibitors; shares compounds with RECQ1 inh-1; recombinant RECQ1 DNA unwinding, red fluorescence; Potency, µM (titrated, usually from 119 µM), without a hit: top-dose activity, negative = inhibition, most hits filed as inhibitors; 15% of 1,100 active; note: nearly all actives have a fitted effect of over 50% in size
Numbers without * were called inactive; ! = not confirmed by another sample; [ ] = another dose, or the depositor's remark. Unless noted, calls come from the whole dose curve; as a rule, active = well fitted curve in the direction sought with a large enough effect; inconclusive = small, poorly fitted or top-dose-only effect, or another doubt; inactive = no such curve, though single readings can be large; an effect the other way counts as inactive or inconclusive. Unless noted, % is set by controls: 0 for no effect and ±100 for the full control effect; potency is the fitted concentration of half-maximal effect.

Results for C=CCN1C(=O)NC(=O)/C(=C/c2cccn2C)C1=O ?
APE1 inh-1: 0%; GoLoco inh red: 2%; BLM inh-1: -1%; KDM4E inh: 5%; L3MBTL1 block: -20%; RECQ1 inh-1: -4%

How did CC(C)NC(C)Cc1ccc(I)cc1 (centres undefined) do in these assays?
APE1 inh-1: 8%; GoLoco inh red: -6%; BLM inh-1: -4%; KDM4E inh: -3%; L3MBTL1 block: 3%; RECQ1 inh-1: 1%; EndoIV counter: -5%[57.1 µM]; APE1 inh-2: -19%

Results for O=C(OC1Cc2c(O)cc(O)cc2OC1c1cc(O)c(O)c(O)c1)c1cc(O)c(O)c(O)c1 (centres undefined) ?
APE1 inh-1: 0.28µM*; GoLoco inh red: -4%; BLM inh-1: inconclusive; KDM4E inh: 2.5µM*; RECQ1 inh-1: 1.6µM*; EndoIV counter: 9%[57.1 µM]; APE1 inh-2: 0.089µM*

How did Cc1cc2c(C(C)C)c(O)c(O)c(C=O)c2c(O)c1-c1c(C)cc2c(C(C)C)c(O)c(O)c(C=O)c2c1O do in these assays?
APE1 inh-1: 25µM*!; GoLoco inh red: -6%; BLM inh-1: 28µM*!; KDM4E inh: 7.1µM*; L3MBTL1 block: inconclusive; RECQ1 inh-1: 14µM*!; RECQ1 inh conf: 22µM*; ADP FP counter: 14µM*

Results for CCc1nnc(NC(=O)CSc2ccc(-c3ccco3)nn2)s1 ?
APE1 inh-1: inconclusive; GoLoco inh red: 27%; BLM inh-1: 14µM*; KDM4E inh: inconclusive; RECQ1 inh-1: inconclusive; APE1 inh-2: inconclusive; BLM inh-2: inconclusive; RECQ1 inh-2: -14%

What do the screens show for `Oc1cc(O)c2c(c1)OC(c1cc(O)c(O)c(O)c1)C(O)C2` (centres undefined)?
APE1 inh-1: 10µM*; GoLoco inh red: -26%; BLM inh-1: -27%; KDM4E inh: 1.4µM*; RECQ1 inh-1: 35µM*; EndoIV counter: 16%[57.1 µM]; APE1 inh-2: 5µM*

What do the screens show for `Cc1ccccc1NC(=O)CCl`?
APE1 inh-1: -1%; GoLoco inh red: 11%; BLM inh-1: 1%; KDM4E inh: 6%; L3MBTL1 block: 6%; RECQ1 inh-1: -6%

Results for CC(N)[C@H](O)c1ccc(O)c(O)c1 (some centres undefined) ?
APE1 inh-1: 1µM*; GoLoco inh red: -9%; KDM4E inh: 5.6µM*; RECQ1 inh-1: 6.3µM*; APE1 dye cs: -11%[57.1 µM]; EndoIV counter: 43%[57.1 µM]; APE1 inh-2: -6%; APE1 FP inh: -3%[57.1 µM]; RECQ1 inh conf: 31%; ADP FP counter: 13µM*

How did CN1C2CCC1CC(NC(=O)c1nn(C)c3ccccc13)C2 (centres undefined) do in these assays?
APE1 inh-1: -1%; GoLoco inh red: 11%; KDM4E inh: inconclusive; RECQ1 inh-1: 34%

Results for C[C@H]1CC[C@]2(NC1)O[C@H]1C[C@H]3[C@@H]4CC[C@H]5C[C@@H](O[C@@H]6O[C@H](CO)[C@H](O[C@@H]7O[C@H](CO)[C@@H](O)[C@H](O[C@@H]8OC[C@@H](O)[C@H](O)[C@H]8O)[C@H]7O[C@@H]7O[C@H](CO)[C@@H](O)[C@H](O)[C@H]7O)[C@H](O)[C@H]6O)CC[C@]5(C)[C@H]4CC[C@]3(C)[C@H]1[C@@H]2C ?
APE1 inh-1: -3%

How did C[C@@H](N)[C@@H](O)c1ccc(O)c(O)c1 do in these assays?
GoLoco inh red: -3%; BLM inh-1: 1%; RECQ1 inh-1: 2.5µM*; APE1 dye cs: 5%[57.1 µM]; EndoIV counter: 53%[57.1 µM]; APE1 inh-2: 2%; APE1 FP inh: -2%[57.1 µM]; RECQ1 inh conf: 26%; ADP FP counter: inconclusive

How did CN(C)c1ccc(N)cc1 do in these assays?
APE1 inh-1: -1%; GoLoco inh red: 24%; RECQ1 inh-1: -13%

How did CCCCn1c(NS(=O)(=O)c2ccccc2)c(C(=O)OCC)c2nc3ccccc3nc21 do in these assays?
APE1 inh-1: 3%; GoLoco inh red: 2%; BLM inh-1: 1.4µM*; KDM4E inh: inconclusive; L3MBTL1 block: 4.5µM*; RECQ1 inh-1: -3%; BLM inh-2: -10%

What do the screens show for `CC(C)=CCCC1(C)C=Cc2c(O)c3c(c(CC=C(C)C)c2O1)OC12C(CC4CC1C(C)(C)OC2(C/C=C(/C)C(=O)O)C4O)C3=O` (centres undefined)?
APE1 inh-1: 4%; GoLoco inh red: -8%; BLM inh-1: -13%; KDM4E inh: inconclusive; RECQ1 inh-1: -11%

What do the screens show for `C=CC(N)=O`?
APE1 inh-1: 2%; GoLoco inh red: 2%; RECQ1 inh-1: -19%

How did CC(=O)Nc1ccc(N=Cc2c(O)n(Cc3ccco3)c(=O)[nH]c2=O)cc1 do in these assays?
APE1 inh-1: inconclusive; GoLoco inh red: 0%; BLM inh-1: inconclusive; KDM4E inh: inconclusive; L3MBTL1 block: -15%; RECQ1 inh-1: inconclusive; APE1 inh-2: -26%; RECQ1 inh-2: inconclusive

What do the screens show for `CCC(C)NC(=O)c1c(N)n(CCCOC)c2nc3ccccc3nc12` (centres undefined)?
APE1 inh-1: -10%; GoLoco inh red: 4%; BLM inh-1: inconclusive; KDM4E inh: inconclusive; L3MBTL1 block: -18%; RECQ1 inh-1: inconclusive; RECQ1 inh-2: -11%
